Source: PubChem
TEAD-YAP block: TEAD-YAP interaction inhibition; HEK-TIYL cells, TEAD-Gal4/YAP UAS-luciferase luminescence; inhibition, % at 9.12 µM; actives 1.4% (n = 640,000); AID 1259422; in the data active = inhibition above about 32%;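 note: 0% = median of test compound wells and 100% = reference inhibitor wells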
FBW7 activator: human FBW7 E3 ligase activation, primary screen | Q969H0 | AlphaScreen FBW7–phospho-cyclin E peptide binding, activator screen | normalized activity (activation), % at 26.1 µM | actives 0.13% (n = 650,000); in the data active = normalized activity above about 1.9%;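 note: purified mutant Fbw7 with reduced substrate affinity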
Target sequence (Q969H0 whole entry, looked up): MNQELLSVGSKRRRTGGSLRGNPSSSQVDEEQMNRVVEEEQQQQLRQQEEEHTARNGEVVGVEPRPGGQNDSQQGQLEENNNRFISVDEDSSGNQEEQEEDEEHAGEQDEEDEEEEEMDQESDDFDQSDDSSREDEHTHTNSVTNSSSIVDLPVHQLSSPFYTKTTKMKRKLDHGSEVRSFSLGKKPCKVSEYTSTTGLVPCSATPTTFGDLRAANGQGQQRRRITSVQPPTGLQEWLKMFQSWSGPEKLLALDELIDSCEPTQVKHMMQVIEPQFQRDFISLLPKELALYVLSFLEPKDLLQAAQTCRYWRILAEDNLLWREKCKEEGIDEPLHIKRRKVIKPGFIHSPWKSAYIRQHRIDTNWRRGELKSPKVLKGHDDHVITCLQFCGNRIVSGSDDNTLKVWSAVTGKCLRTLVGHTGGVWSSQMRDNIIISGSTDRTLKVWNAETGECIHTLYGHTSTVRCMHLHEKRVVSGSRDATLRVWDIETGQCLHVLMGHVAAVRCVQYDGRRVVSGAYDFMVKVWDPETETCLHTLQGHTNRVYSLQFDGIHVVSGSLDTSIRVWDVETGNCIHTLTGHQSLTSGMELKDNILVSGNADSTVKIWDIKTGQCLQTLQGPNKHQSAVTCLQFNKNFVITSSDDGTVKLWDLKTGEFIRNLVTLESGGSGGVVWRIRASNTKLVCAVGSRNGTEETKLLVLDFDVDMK
MITF inh: blocks human microphthalmia-associated transcription factor. O75030. AlphaScreen MITF homodimerization, bead proximity signal. inhibition, % at 2.6 µM. actives 0.91% (n = 650,000). AID 1259374; in the data active = inhibition above about 50%;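 note: 0% = vehicle wells with protein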
GPR151 ag: activates the human receptor GPR151; activation, % at 11.2 µM; PathHunter beta-arrestin GPR151 cells, luminescence; actives 1% (n = 650,000); in the data active = activation above about 4.9%;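 note: 0% = median of compound wells and 100% = cells with positive control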
GPR151 confirm: confirmation of human GPR151 activators; activation, % at 11.2 µM; AID 1508609; GPR151 PathHunter beta-arrestin cells, luminescence, 90 min; % of EA-reagent control over plate median; 6,700 tested, under 10 active; shares compounds with GPR151 ag;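 active = mean percent activation across replicates above the confirmation screen cutoff of 4.91%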
GPR119 counter: counter-screen for GPR151 activators: effect on human GPR119 | shares compounds with GPR151 ag | GPR119 PathHunter beta-arrestin cells, luminescence, 90 min; 0 = compound-well median, 100 = enzyme-acceptor control | activation, % at 11.2 µM | actives 0.3% (n = 6,700) | AID 1508611;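 active = mean percent activation in the counterscreen above 29.09%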;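 note: counterscreen on off-target GPR119 to flag nonselective hits from the GPR151 activator screen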
An asterisk follows results filed as active; / = no result shown; ! = a repeat was not active. In the library only some 3.5% were active in any assay of this set; here they are far more common.

SMILES	TEAD-YAP block	FBW7 activator	MITF inh	GPR151 ag	GPR151 confirm	GPR119 counter
Cc1cc(C)cc(OCC(=O)NNC(=O)COc2cc(C)c(Cl)c(C)c2)c1	10	0	-9	-1	/	/
CCOc1ccc(C2C(C(N)=O)=C(C)Nc3nnnn32)cc1 (stereo not given)	21	1	12	-1	/	/
CCOc1ccc(S(=O)(=O)Nc2cccc(-c3ccc4nncn4n3)c2)cc1	39*	0	14	9.8*	1	11
COc1cc(N2CCOCC2)ccc1/C=C1\C(=O)NC(=S)N(c2ccc(F)cc2)C1=O	8	0	7	5.2*	0	-4
CC(C(=O)Nc1cccc([N+](=O)[O-])c1)N1C(=O)C2C3C=CC(C4CC34)C2C1=O (stereo not given)	-1	0	9	8.6*	0	-9
N#Cc1ccsc1NC(=O)c1ccccc1Cl	1	0	9	0	/	/
c1ccc(C(c2nnnn2C2CCCC2)N2CCCCCC2)nc1 (stereo not given)	13	-1	0	0	/	/
CCOC(=O)c1cc(N2C(=O)C3C4C=CC(CC4)C3C2=O)ccc1Cl (stereo not given)	8	0	4	10*	0	7
O=C1c2cccc3cccc(c23)C(=O)N1CCS(=O)(=O)OCC(F)(F)F	2	0	12	0	/	/
CC(C)CCNC(=O)NC(=O)COC(=O)c1cc2ccccc2oc1=O	-4	0	19	12*	0	5
Cc1c(Cl)ccc(OCCN2CCNCC2)c1C	-1	0	11	0	/	/
O=c1[nH]c2cc(Cl)c(Cl)cc2[nH]c1=O	-17	0	22	5.5*	-1	-4
Cc1cnc(NC(=O)CN2C[C@@H](C)N(Cc3ccco3)C[C@H]2C)s1	-5	0	8	-1	/	/
Cc1ccc(NC(=O)/C(=C/c2cccc([N+](=O)[O-])c2)NC(=O)c2cccs2)c(Br)c1	4	0	16	6.9*	5.5*	-4
CCOC(=O)N1CCC(NC(=O)c2ccc(CSCc3c(F)cccc3Cl)o2)CC1	1	0	-17	5.3*	-2	4
COCCn1c(=NC(=O)Cc2ccccc2)sc2cc(OC)ccc21	2	0	-13	0	/	/
O=C(C(=O)N1CCC(CO)(Cc2cccc(F)c2)CC1)c1ccccc1	1	0	6	0	/	/
CCC1CCCCN1C(=O)c1c[nH]c2ccc(S(=O)(=O)N3CCOCC3)cc2c1=O (stereo not given)	7	0	0	1	/	/
CC1CCCCC1NC(=O)C1c2ccccc2C(=O)N(C)C1c1cccs1 (stereo not given)	-9	0	0	7.5*	0	-7
Cc1ccc(OCCN(C)Cc2ccc(OCC(O)CN(C)C)cc2)cc1 (stereo not given)	13	0	9	9.9*	0	7
COC(=O)c1nc(N)sc1-c1ccc(Cl)c(Cl)c1	-1	0	2	7.6*	0	-4
COc1ccc(COC(=O)C2=C(C)NC(=O)NC2c2ccc(C)cc2)cc1 (stereo not given)	22	0	-8	-1	/	/
O=C(NCCc1c[nH]c2ccccc12)C(c1ccccc1)N1Cc2ccccc2C1=O (stereo not given)	0	0	10	5.2*	0	-8
O=C(CSc1nnc(NC(=O)Cc2ccc(F)cc2)s1)NCC1CCCO1 (stereo not given)	10	1	4	5.0*	0	11
COc1cc(C(=O)Nc2ccc3oc(-c4ccc(C(C)(C)C)cc4)nc3c2)cc(OC)c1OC	9	0	-2	0	/	/
SMILES	TEAD-YAP block	FBW7 activator	MITF inh	GPR151 ag	GPR151 confirm	GPR119 counter
O=c1c2sc3ccc([N+](=O)[O-])cc3c2[nH]c(=S)n1Cc1ccccn1	2	0	6	8.8*	-1	-8
Cn1c(SCC(=O)Nc2ccccc2Cl)nnc1-c1ccccc1N	7	0	-7	3	/	/
COc1cccc(N2C(=O)NC(=O)/C(=C/c3ccc(O)c(O)c3)C2=O)c1	-3	0	-24	5.1*	1	5
CC(=O)C(Sc1nc(NC(C)C)nc(N(C)C)n1)C(C)=O	-12	1	16	5.3*	0	5
Cc1nnc(N/N=C/c2cc(C)n(-c3ccc(F)cc3)c2C)n1N	10	0	0	6.3*	-1	-14
Cc1cc2nnn(C[C@@H](C)NC(=O)c3ccco3)c2cc1C	6	0	-14	-1	/	/
Cc1ccc(N(CC(=O)O)C2SC(=O)NC2=O)cc1 (stereo not given)	2	0	13	5.7*	2	1
COC(=O)c1sc2cc([N+](=O)[O-])cc(Sc3ccccc3)c2c1N	1	0	-1	0	/	/
Cc1ccc(S(=O)Cc2ccc(C(=O)N3CCN(C(=O)c4ccco4)CC3)o2)cc1 (stereo not given)	4	0	7	0	/	/
CC1=C(C(=O)NCc2ccccc2)C(c2ccc([N+](=O)[O-])cc2)C(C(=O)NCc2ccccc2)=C(C)N1	-1	0	3	-1	/	/
CCOc1ccc(/C=N/NC(=O)c2ccccn2)cc1OC	-43	0	14	6.8*	0	-3
CN(Cc1ccccc1)C(=O)COC(=O)/C=C/c1ccco1	-5	0	11	-1	/	/
Cc1ccc(N2C(=O)CC(NCCC34CC5CC(CC(C5)C3)C4)C2=O)c(C)c1 (stereo not given)	-6	0	-1	0	/	/
CCN(CC)C(=O)CN(c1ccccc1)S(=O)(=O)c1ccc(C)cc1	-3	0	13	6.4*	2	12
Cc1ccc(C(C)CCN2CCC3(CCC(CNC(=O)C(C)C)O3)CC2)o1 (stereo not given)	-12	0	-4	7.8*	0	0
CSc1ccccc1C(=O)Nc1ccc2c(c1)CC(=O)N2	6	0	6	5.3*	0	-3
CCc1c(C)sc(NC(=S)Nc2cnccn2)c1C(=O)OC	-9	0	4	5.9*	-1	-14
Cc1nc(N2CCOCC2)nc2c1CCC2	-11	0	7	10*	-1	-10
O=S(=O)(c1ccc(F)c(F)c1)N1CCCc2ccccc21	10	1	18	1	/	/
Cc1cc(OCC(=O)NCC(C)CN(C)C)ccc1Cl (stereo not given)	-4	0	-12	5.8*	2	14
CCCCCC1C/C(=N/OC(C)=O)C=C(C)C1C(=O)OC (stereo not given)	-3	0	-6	7.3*	1	10
CCCCN(CC)S(=O)(=O)c1ccc(C(=O)Nc2ccc3c4c(cccc24)C(=O)N3CC)cc1	11	0	3	9.7*	0	-3
CNC(=O)C1=C(C)NC(=S)NC1c1ccccc1OC (stereo not given)	2	0	2	9.5*	-1	-13
COc1ccc(CN2CCC(CO)(Cc3ccccc3)CC2)cc1Cn1cccn1	6	0	6	9.4*	-1	-6
